High-throughput results from PubChem.
A selection: hits, their analogues and other compounds. The true share with any hit is near 9.2%.
ELG1 genotoxic: qHTS screen for small molecules that induce genotoxicity in human embryonic kidney (HEK293T) cells expressing luciferase-tagged ELG1. HEK293T ELG1-luciferase reporter, luminescence, 16 h. Potency, µM (top dose mostly 46 µM), hits mostly activators. 330,000 tested, 1.3% active. AID 504466, 2011; also: nearly all actives have a fitted effect of over 60% in size
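Genotoxicity was scored as increased ELG1-luciferase reporter signal, measured by ONE-Glo luminescence (30 min, room temperature). Compound or vehicle exposure of the HEK293T reporter cells lasted 16 hr at 37°C.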
SMN2 splice up: qHTS Assay for Enhancers of SMN2 Splice Variant Expression | HEK293 SMN2-luciferase splicing reporter, luminescence, 30-36 h | Potency, µM (series often up to 46.1 µM), usual class: activators | 210,000 tested, 2.8% active | AID 1458, 2008; also: nearly all actives have a fitted effect of over 55% in size
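HEK293 cells carry an SMN2 minigene-luciferase reporter in which exon 7 inclusion puts luciferase in frame. Cells were seeded at 2000 cells/well, attached for 10-12 hours, then exposed to compounds for 30-36 hours at 37C before ONE-Glo luminescence.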
NPC1 promoter act: qHTS Assay for NPC1 Promoter Activators; 320,000 tested, 2.4% active; Potency, µM (series often up to 9.22 µM), actives largely listed as activators; Huh7 NPC1 promoter luciferase reporter, 24 h; also: nearly all actives have a fitted effect of over 60% in size
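Compounds in DMSO were transferred onto Huh7 NPC1-luciferase reporter cells pre-incubated 2 h; after 24 h at 37 °C, Amplite reagent was dispensed and luminescence recorded 10 min later.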
FLuc counter: qHTS profiling assay for firefly luciferase inhibitor/activator using purifed enzyme and Km concentrations of substrates (counterscreen for miR-21 project). Potency, µM (doses to about 57.5 µM), actives largely listed as inhibitors. AID 588342, 2011. 360,000 tested, 6.9% active. purified FLuc, Km substrates, luminescence inhibition. Luciferin 4-monooxygenase (Photinus pyralis), P08659; also: nearly all actives have a fitted effect of over 55% in size
Target sequence (P08659 whole entry, looked up): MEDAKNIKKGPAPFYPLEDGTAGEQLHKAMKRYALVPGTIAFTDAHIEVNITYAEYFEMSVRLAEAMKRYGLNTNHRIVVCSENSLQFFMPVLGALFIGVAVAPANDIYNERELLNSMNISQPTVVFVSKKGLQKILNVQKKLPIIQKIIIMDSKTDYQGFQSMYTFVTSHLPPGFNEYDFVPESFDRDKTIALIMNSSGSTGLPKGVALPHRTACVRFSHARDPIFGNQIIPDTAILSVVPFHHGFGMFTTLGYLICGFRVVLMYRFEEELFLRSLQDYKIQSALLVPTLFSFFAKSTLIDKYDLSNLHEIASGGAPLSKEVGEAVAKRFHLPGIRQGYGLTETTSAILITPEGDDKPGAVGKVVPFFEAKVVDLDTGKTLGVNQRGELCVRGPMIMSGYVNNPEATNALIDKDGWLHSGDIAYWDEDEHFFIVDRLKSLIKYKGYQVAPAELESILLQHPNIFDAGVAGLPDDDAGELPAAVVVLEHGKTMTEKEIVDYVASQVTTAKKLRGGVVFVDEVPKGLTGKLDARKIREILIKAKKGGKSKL
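Purified P. pyralis luciferase (10nM final) with 10uM D-luciferin and 10uM ATP (Km levels) in 50mM Tris acetate pH 7.5, 10mM Mg acetate, 0.01% Tween-20, 0.05% BSA; qHTS 6-point titration, ~60 µM downward; luminescence read.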
ELG1 repair inh: qHTS screen for small molecules that inhibit ELG1-dependent DNA repair in human embryonic kidney (HEK293T) cells expressing luciferase-tagged ELG1; Potency, µM (titrated, usually from 46.1 µM), actives largely listed as inhibitors; AID 504467, 2011; HEK293T ELG1-luciferase reporter, luminescence, 16 h; DNA damage induced by 5-fluorouridine; 330,000 tested, 2.3% active; also: nearly all actives have a fitted effect of over 55% in size
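Quantitative HTS, concentration-response format. 2,000 cells/well co-treated with 5-fluorouridine and compound, 16 hr in 5% CO2 at 37 °C; ONE-Glo luminescence read after 30 min.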
Rab9 promoter act: qHTS Assay for Rab9 Promoter Activators; AID 485297, 2010; Potency, µM (doses to about 9.22 µM), hits mostly activators; 320,000 tested, 2.8% active; Huh7 Rab9 promoter-luciferase reporter, luminescence, 24 h; also: nearly all actives have a fitted effect of over 60% in size
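Measured in stably transfected Huh7 cells bearing a Rab9 promoter–luciferase construct: 24 h compound treatment at 37 °C, followed by luminescence detection.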
Numbers stand for hits; ! = not confirmed by another sample; [ ] = another dose, or the depositor's remark. Calls follow the shape of the dose curve; as a rule, active = well fitted curve in the direction sought with a large enough effect; inconclusive = small, poorly fitted or top-dose-only effect, or another doubt; inactive = no such curve, though single readings can be large; an effect the other way counts as inactive or inconclusive.

CCOC(=O)C1CCN(S(=O)(=O)c2cn(C)c(C)n2)CC1 was read as ELG1 genotoxic inactive, NPC1 promoter act inactive, FLuc counter inactive, ELG1 repair inh inactive and Rab9 promoter act inactive.
`COc1ccc(-c2cc(C(=O)NCCCN3CCOCC3)c3ccccc3n2)cc1OC` gave ELG1 genotoxic inactive, NPC1 promoter act inactive, FLuc counter inactive, ELG1 repair inh inactive and Rab9 promoter act inactive.
COc1ccc(CNC(=O)c2cc(-c3ccncc3)nc3c(C)cc(C)cc23)cc1OC was read as ELG1 genotoxic inactive, SMN2 splice up inactive, NPC1 promoter act inactive, FLuc counter inconclusive, ELG1 repair inh 23µM and Rab9 promoter act inactive.
Screening Cc1ccccc1C(=O)N[C@H](C(=O)OCC(=O)NC1CC1)C(C)C returned ELG1 genotoxic inactive and ELG1 repair inh inactive.
For COc1ccccc1NC(=O)Nc1nc2ccc(S(N)(=O)=O)cc2s1 the results were ELG1 genotoxic inconclusive, NPC1 promoter act inconclusive, FLuc counter inconclusive, ELG1 repair inh inconclusive and Rab9 promoter act 4µM.
`O=C(NCCc1c[nH]c2ccccc12)c1ccc(Cl)cc1` gave ELG1 genotoxic inconclusive, NPC1 promoter act 1.8µM, FLuc counter 11µM, ELG1 repair inh inconclusive and Rab9 promoter act 2.8µM.
C/C(=N\NC(=O)c1ccccc1)c1c(C)[nH]n(-c2ccccc2)c1=O was read as ELG1 genotoxic inactive, NPC1 promoter act inactive, FLuc counter inactive, ELG1 repair inh inconclusive and Rab9 promoter act inactive.
`Cc1nnc(SCC(=O)Nc2ccccc2NC(=O)CSc2nnc(C)s2)s1` gave SMN2 splice up inactive and FLuc counter inactive.
`CCC(CC)NC(=O)COC(=O)c1ccc(NS(=O)(=O)c2ccc3c(c2)OCCO3)cc1` gave ELG1 genotoxic inactive, SMN2 splice up inactive, NPC1 promoter act inactive, FLuc counter inactive, ELG1 repair inh inactive and Rab9 promoter act inactive.
For COc1ccccc1N(CC(=O)NCCSc1ccccn1)S(=O)(=O)c1ccccc1 the results were ELG1 genotoxic inactive, NPC1 promoter act inactive, FLuc counter inactive, ELG1 repair inh inactive and Rab9 promoter act inactive.
For CN(C)c1ccc(-c2noc(C3CCN(S(=O)(=O)c4cccc(Cl)c4)CC3)n2)cc1 the results were ELG1 genotoxic inactive, NPC1 promoter act inactive, FLuc counter inactive, ELG1 repair inh inconclusive and Rab9 promoter act inactive.
`O=C(O)c1cc(-c2ccc(Br)s2)nc2ccccc12` gave ELG1 genotoxic inactive, NPC1 promoter act inactive, FLuc counter 8.5µM, ELG1 repair inh inconclusive and Rab9 promoter act inactive.
O=C(N/C(=C/c1ccco1)C(=O)N1CCOCC1)c1ccccc1Br was read as ELG1 genotoxic inactive, NPC1 promoter act inactive, FLuc counter inactive, ELG1 repair inh inactive and Rab9 promoter act inactive.
Cc1ccc(-c2onc3ccc(C4OCCO4)cc23)cc1 was read as ELG1 genotoxic inactive, SMN2 splice up inactive, NPC1 promoter act inactive, FLuc counter 7.6µM, ELG1 repair inh inconclusive and Rab9 promoter act inconclusive.
COc1ccccc1CNC(=O)CN1C(=O)NC2(CCOc3ccccc32)C1=O (centres undefined) was read as ELG1 genotoxic inactive and ELG1 repair inh inconclusive.
Screening CC1CCc2c(sc(NC(=O)C3CCCO3)c2C#N)C1 (centres undefined) returned ELG1 genotoxic inconclusive, SMN2 splice up 11.2µM, NPC1 promoter act 3.55µM, FLuc counter 10.7µM, ELG1 repair inh inconclusive and Rab9 promoter act 3.16µM.
`COC(=O)c1ccc(NC(=O)Nc2ccc(F)cc2)cc1` gave ELG1 genotoxic inactive, SMN2 splice up inactive, NPC1 promoter act inconclusive, FLuc counter 11µM, ELG1 repair inh inconclusive and Rab9 promoter act inconclusive.
Clc1ccc(-c2ccc(SCc3ccccn3)nn2)cc1 was read as ELG1 genotoxic inconclusive, SMN2 splice up inconclusive, NPC1 promoter act 2.24µM, FLuc counter inconclusive, ELG1 repair inh inconclusive and Rab9 promoter act 3.16µM.
Nc1c(C(=O)Nc2ccc3c(c2)OCCO3)nnn1CCc1ccccc1 was read as ELG1 genotoxic inconclusive, SMN2 splice up inconclusive, NPC1 promoter act inactive, FLuc counter 15.1µM, ELG1 repair inh inconclusive and Rab9 promoter act inactive.
O=c1cc(-c2ccccc2)nc2c(-c3ccccc3)c(C(F)(F)F)[nH]n12 was read as ELG1 genotoxic inactive, NPC1 promoter act inactive, FLuc counter inconclusive, ELG1 repair inh inconclusive and Rab9 promoter act inactive.
Screening Cc1ccc(C(=O)C2=C(O)C(=O)N(c3ncccn3)C2c2ccccc2F)o1 (centres undefined) returned ELG1 genotoxic inactive, NPC1 promoter act inactive, FLuc counter inactive, ELG1 repair inh inactive and Rab9 promoter act inactive.
COc1ccc(N2CCN(c3ncccc3C#N)CC2)cc1 was read as ELG1 genotoxic inactive, SMN2 splice up inactive, NPC1 promoter act inactive, FLuc counter inactive, ELG1 repair inh inactive and Rab9 promoter act inactive.
Screening COc1ccc(Cc2nnc(N/N=C/c3ccc(O)cc3O)[nH]c2=O)cc1OC returned ELG1 genotoxic inactive, NPC1 promoter act inactive, FLuc counter inconclusive, ELG1 repair inh inactive and Rab9 promoter act inactive.
Screening COc1ccc(CCNC(=O)C(=O)NCC2OCCN2S(=O)(=O)c2ccc(OC)c(OC)c2)cc1 (centres undefined) returned ELG1 genotoxic inactive, NPC1 promoter act inactive, FLuc counter inactive, ELG1 repair inh inconclusive and Rab9 promoter act inactive.
For CC(C)CCNC(=O)c1ccc(-c2ccccc2)cc1 the results were ELG1 genotoxic inconclusive, SMN2 splice up 7.9µM, NPC1 promoter act inconclusive, FLuc counter 9.5µM, ELG1 repair inh inconclusive and Rab9 promoter act 3.5µM.
For Cc1ccccc1CNC(=O)c1ccc(Cn2c(SCc3ccccc3)nc3cccnc32)cc1 the results were FLuc counter 2.7µM.
`COc1cc(/C=C2/C(=O)N(c3ccc(C)c(C)c3)N=C2C)cc([N+](=O)[O-])c1O` gave ELG1 genotoxic inactive, NPC1 promoter act inactive, FLuc counter 17µM, ELG1 repair inh inactive and Rab9 promoter act inactive.
Cn1c(=O)[nH]c(=O)c2c1nc(CN1CCN(c3ccccc3F)CC1)n2CCCc1ccccc1 was read as ELG1 genotoxic inactive, SMN2 splice up inconclusive, NPC1 promoter act inactive, FLuc counter inactive, ELG1 repair inh 6.51µM and Rab9 promoter act inactive.
O=C(O)c1cc(N=Nc2ccc([N+](=O)[O-])cc2)ccc1O was read as SMN2 splice up 14µM!.
Screening COc1ccc(-c2nsc3c(N4CCN(C(=O)c5ccco5)CC4)ncnc23)cc1 returned ELG1 genotoxic inactive, SMN2 splice up inactive, NPC1 promoter act inactive, FLuc counter inconclusive, ELG1 repair inh inactive and Rab9 promoter act inactive.
